Screening results as filed in PubChem BioAssay.
CYP2C19 inhib: blockers of cytochrome P450 2C19 activity – biochemical, luminescence, ADME assay, primary screen; inhibition, % at 5 µM; P33261; hit rate 21% among 96,000; CYP2C19 Supersomes, luciferin-H EGE luminescence, 30 min;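 active = CYP2C19 inhibition above a set limit at 5 µM in the primary screen, cut at about 50% in these data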;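 note: plate controls were negative control wells for no effect and 2.5 mM tranylcypromine positive control for full effect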
CYP2C9 inh: blockers of cytochrome P450 2C9 activity – biochemical, luminescence, ADME assay, primary screen | CYP2C9 Supersomes, luciferin-H conversion | hit rate 20% among 96,000 | P11712 | AID 777, 2007 | inhibition, % at 5 µM;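 active = blocking of liver enzyme CYP2C9 beyond about 50% at 5 µM, limit read from the data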
PTK2B oligo ant: antagonists of Pyk2 self-association, primary screen, Q293 cells, FERM NanoBiT luminescence, HTS. Protein-tyrosine kinase 2-beta (Homo sapiens), Q14289. z-score (the deposit names both 25 µM and 10 µM). hits give low values. hit rate 0.83% among 99,000;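 active = Z-score of -3 or lower, scaled per plate to the spread of control and sample wells; inactive = z-score above -3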;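 note: negative z-score means lost luminescence so less FERM oligomerization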
Target sequence (Q14289 whole entry, looked up): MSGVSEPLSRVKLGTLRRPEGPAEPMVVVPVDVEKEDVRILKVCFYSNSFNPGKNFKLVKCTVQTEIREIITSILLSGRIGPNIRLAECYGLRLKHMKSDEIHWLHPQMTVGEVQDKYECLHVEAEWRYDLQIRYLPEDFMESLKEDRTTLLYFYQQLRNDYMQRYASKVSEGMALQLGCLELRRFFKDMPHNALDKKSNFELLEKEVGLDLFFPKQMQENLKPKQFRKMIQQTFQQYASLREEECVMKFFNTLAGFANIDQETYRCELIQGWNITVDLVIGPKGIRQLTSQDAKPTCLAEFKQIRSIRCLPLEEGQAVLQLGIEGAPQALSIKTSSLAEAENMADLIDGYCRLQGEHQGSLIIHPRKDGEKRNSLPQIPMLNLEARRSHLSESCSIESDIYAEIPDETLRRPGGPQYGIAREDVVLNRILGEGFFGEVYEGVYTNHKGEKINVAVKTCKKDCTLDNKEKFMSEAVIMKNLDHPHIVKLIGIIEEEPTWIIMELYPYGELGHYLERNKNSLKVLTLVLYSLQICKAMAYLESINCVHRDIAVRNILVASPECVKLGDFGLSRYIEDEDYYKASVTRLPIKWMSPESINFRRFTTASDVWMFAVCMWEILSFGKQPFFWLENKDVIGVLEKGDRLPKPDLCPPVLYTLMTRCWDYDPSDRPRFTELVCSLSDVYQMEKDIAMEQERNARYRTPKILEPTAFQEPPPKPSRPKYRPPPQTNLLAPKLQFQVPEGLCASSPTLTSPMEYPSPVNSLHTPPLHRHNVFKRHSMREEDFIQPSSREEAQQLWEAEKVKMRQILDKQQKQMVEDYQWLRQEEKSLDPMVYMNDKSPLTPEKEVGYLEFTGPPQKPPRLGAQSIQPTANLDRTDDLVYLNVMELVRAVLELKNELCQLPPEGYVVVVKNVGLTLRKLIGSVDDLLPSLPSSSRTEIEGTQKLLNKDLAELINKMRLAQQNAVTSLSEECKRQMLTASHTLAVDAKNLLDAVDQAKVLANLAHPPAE
CYP2C9 act: human CYP2C9 activators, primary screen, biochemical, luminescence; hit rate 1.4% among 96,000; recombinant CYP2C9, luciferin-H conversion; hits give high values; factor 1 = untreated enzyme, 0 = blocked; Cytochrome P450 2C9 (Homo sapiens), P11712; activation factor at 5 µM; AID 1024, 2008;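 active = activation factor of 2 or more for CYP2C9 at a 5 µM dose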;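 note: 0 = sulfaphenazole-blocked wells and 1 = vehicle-only wells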
CYP2C19 act: human CYP2C19 activators, primary screen, biochemical, luminescence; activation factor at 5 µM; AID 1025, 2008; recombinant CYP2C19, luciferin-H EGE luminescence; hits give high values; 0 = fully inhibited enzyme, 1 = untreated enzyme; 96,000 tested, under 10 active;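 active = activation factor of at least 2 at 5 µM in the primary screen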;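 note: 0 = wells with 2.5 mM tranylcypromine and 1 = vehicle-only wells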
Active calls of the source: *. A selection: hits, their analogues and other compounds. The true share with any hit is near 28%.

Screening Cn1cnc(S(=O)(=O)N2CCc3ccccc32)c1 returned CYP2C19 inhib -4.2, CYP2C9 inh -25.1, PTK2B oligo ant 1.27, CYP2C9 act 1.3 and CYP2C19 act 1.
For O=C(COc1ccc(Cl)cc1)N1CCCCC1 the results were CYP2C19 inhib 34.8, CYP2C9 inh -2.3, PTK2B oligo ant 0.65, CYP2C9 act 1 and CYP2C19 act 0.7.
For Cc1ccc(S(=O)(=O)[N-]c2nc3ccccc3nc2-n2cc[n+](CCC(C)C)c2)cc1 the results were CYP2C19 inhib 56.2*, CYP2C9 inh 94.4*, PTK2B oligo ant 0.6, CYP2C9 act 0.1 and CYP2C19 act 0.4.
Cc1ccc(C2C3=C(CC(C)(C)CC3=O)Nc3[nH]c(=S)[nH]c(=O)c32)cc1 (stereo not drawn) was read as CYP2C19 inhib 39.7, CYP2C9 inh 69.7*, PTK2B oligo ant -0.65, CYP2C9 act 0.3 and CYP2C19 act 0.6.
CC(=O)N=C(N)Sc1nc2ccccc2[nH]1 was read as PTK2B oligo ant 0.96.
`CCc1c(O)nc2sc3ccccc3n2c1=O` gave CYP2C19 inhib -7.2, CYP2C9 inh 0.9, PTK2B oligo ant -0.17, CYP2C9 act 1 and CYP2C19 act 1.1.
N#C/C(=C\c1cn(-c2ccccc2)nc1-c1cc2ccccc2o1)c1nc2ccccc2[nH]1 was read as PTK2B oligo ant -0.6.
CCOc1ccc(CCN2C(=O)CCC2(C)C(=O)NC(C)CC)cc1OCC (stereo not drawn) was read as CYP2C19 inhib 6.3, CYP2C9 inh 4.2, PTK2B oligo ant -0.86, CYP2C9 act 1 and CYP2C19 act 0.9.
For CCc1cccc2c(C#N)cn(CC(=O)NCc3ccco3)c12 the results were CYP2C19 inhib 51.3*, CYP2C9 inh 14.5, PTK2B oligo ant 0.22, CYP2C9 act 0.9 and CYP2C19 act 0.5.
For Cc1cccc(N(C(=O)c2ccc(CN3CCOCC3)o2)C(C(=O)NC(C)(C)C)c2ccc(F)cc2)c1 (stereo not drawn) the results were PTK2B oligo ant 1.5.
Screening Cc1noc(C)c1COC(=O)c1cc(F)c(F)cc1Cl returned CYP2C19 inhib 76.8*, CYP2C9 inh 55.0*, PTK2B oligo ant 0.48, CYP2C9 act 0.4 and CYP2C19 act 0.2.
For CCn1nnnc1SCC(=O)Nc1ccc(OCc2ccccc2)cc1 the results were PTK2B oligo ant 0.13.
`Cc1ccc(Nc2cccccc2=O)cc1` gave CYP2C19 inhib 75.3*, CYP2C9 inh 36.2, PTK2B oligo ant -0.52, CYP2C9 act 0.6 and CYP2C19 act 0.2.
Screening Cc1oc(-c2ccccc2F)nc1CS(=O)(=O)CC(=O)N1CCCCCC1 returned CYP2C19 inhib 27.8, CYP2C9 inh 80.7*, CYP2C9 act 0.2 and CYP2C19 act 0.7.
For O=S(NCc1ccco1)C12CC3CC(CC(C3)C1)C2 (stereo not drawn) the results were PTK2B oligo ant 0.03.
`CN1CCN(C(c2ccccc2)c2nnnn2Cc2ccccc2)CC1` (stereo not drawn) gave PTK2B oligo ant 0.26.
`O=C(COc1ccc(Cl)cc1)NCc1nnc(SCC(=O)c2ccccc2)o1` gave CYP2C19 inhib 1.5, CYP2C9 inh -9.0, PTK2B oligo ant 1.02, CYP2C9 act 1.1 and CYP2C19 act 1.
`Cc1ccc(S(=O)(=O)N2CCN(C(=O)c3nn(C(C)C)c(=O)c4ccccc34)CC2)cc1C` gave CYP2C19 inhib 38.4, CYP2C9 inh 58.6*, PTK2B oligo ant -1.47, CYP2C9 act 0.4 and CYP2C19 act 0.6.
`O=C(Cc1cccs1)Nc1cccnc1` gave CYP2C19 inhib 7.3, CYP2C9 inh 5.7, PTK2B oligo ant -0.21, CYP2C9 act 0.9 and CYP2C19 act 0.9.
COc1ccc(-c2cc(C(=O)N3CCOCC3)c3cc(C)ccc3n2)cc1 was read as CYP2C19 inhib 33.4, CYP2C9 inh 59.2*, PTK2B oligo ant 0.09, CYP2C9 act 0.4 and CYP2C19 act 0.7.
`COC(=O)c1ccc(Oc2nc(Nc3ccccc3)nc(N(C)C)n2)cc1` gave CYP2C19 inhib 36.1, CYP2C9 inh 52.1*, PTK2B oligo ant -1.24, CYP2C9 act 0.5 and CYP2C19 act 0.6.
Screening O=c1oc2cc(Cl)ccc2n1CSc1nc2ccccc2s1 returned CYP2C19 inhib 73.7*, CYP2C9 inh 66.6*, PTK2B oligo ant -0.49, CYP2C9 act 0.3 and CYP2C19 act 0.3.
`O=C(O)c1ccc2c(c1)C(=O)N(c1cc(C(=O)O)ccc1Br)C2=O` gave CYP2C19 inhib 8.7, CYP2C9 inh 7.7, PTK2B oligo ant 0.89, CYP2C9 act 0.9 and CYP2C19 act 0.9.
`O=S1(=O)c2cccc3cccc(c23)N1Cc1ccc(-c2nnco2)cc1` gave CYP2C19 inhib 67.7*, CYP2C9 inh 53.4*, PTK2B oligo ant -0.63, CYP2C9 act 0.5 and CYP2C19 act 0.3.
Screening CSc1nc(C)cc(SCC(=O)Nc2ccccc2)n1 returned CYP2C19 inhib 89.9*, CYP2C9 inh 67.4*, PTK2B oligo ant 0.08, CYP2C9 act 0.3 and CYP2C19 act 0.1.
CCOC(=O)c1n[nH]c2ccccc12 was read as PTK2B oligo ant 0.68.
Screening O=C(CNS(=O)(=O)c1ccc(Br)s1)Nc1ccc2c(c1)OCCO2 returned CYP2C19 inhib 19.0, CYP2C9 inh 75.0*, PTK2B oligo ant 2.32, CYP2C9 act 0.3 and CYP2C19 act 0.8.
`Cc1cc2n(n1)SC(Nc1ccc(F)c(Cl)c1)N2` (stereo not drawn) gave PTK2B oligo ant 0.64.
Screening Cc1onc(-c2c(F)cccc2Cl)c1C(=O)Nc1sc2c(c1C(N)=O)CCC2 returned CYP2C19 inhib 20.7, CYP2C9 inh 74.5*, PTK2B oligo ant -1.98, CYP2C9 act 0.3 and CYP2C19 act 0.8.
`CCOc1ccc(Nc2oc(-c3ccc(Cl)cc3)nc2C#N)cc1` gave CYP2C19 inhib 33.5, CYP2C9 inh 37.9, PTK2B oligo ant -0.23, CYP2C9 act 0.6 and CYP2C19 act 0.7.
Screening COc1ccc(OC)c(NC(=O)CN2C(=O)C3(OCCCO3)c3ccccc32)c1 returned CYP2C19 inhib 13.9, CYP2C9 inh 68.9*, PTK2B oligo ant 0.35, CYP2C9 act 0.3 and CYP2C19 act 0.9.
